This passage reports binding signal results from article PMC8384837, “Expanding the binding specificity for RNA recognition by a PUF domain”.

Residue numbers refer to the chain shown, from its start.

What all share (assay): yeast three-hybrid, YBZ-1, SC-Leu-His + 0.5 mM 3-AT, 4 days
Holding throughout (details): tags: N-Gal4 AD-HA kept; label: inside an RPR1-promoter hybrid RNA with tandem MS2 sites; ssRNA

Assay [1] addresses PUM1 PUF domain R3-FCE (Homo sapiens, UniProt Q14671 828-1176, C935F;R936C;Q939E). The procedure, abridged: (§1)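 Pumilio-1 PUF domain libraries, randomized (NNK) at the three base-contacting residues of each repeat, were co-expressed with matching RNA elements from a centromeric plasmid in strain YBZ-1 (LexA–MS2 coat fusion, HIS3 reporter). Transformants were plated on SC-Leu (input) and SC-Leu-His + 0.5 mM 3-AT (selection) for four days, and repeat regions were PCR-amplified and Illumina-sequenced. The interaction score is the log2 change in variant frequency from input to selection, with pseudocount 1 where absent.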

Assay [2] has as its target PUM1 PUF domain R3-GRT (Homo sapiens, UniProt Q14671 828-1176, C935G;Q939T). The procedure, abridged: as §1
The target of assay [3] is PUM1 PUF domain R3-WWV (Homo sapiens, UniProt Q14671 828-1176, C935W;R936W;Q939V). The gist of the method:
as §1

Assay [4] deals with PUM1 PUF domain R3-YWG (Homo sapiens, UniProt Q14671 828-1176, C935Y;R936W;Q939G). The gist of the method: as §1
Assay [5] has as its target PUM1 PUF domain R3-LFM (Homo sapiens, UniProt Q14671 828-1176, C935L;R936F;Q939M). The procedure, abridged:
as §1

Assay [6] deals with PUM1 PUF domain R2-KRG (Homo sapiens, UniProt Q14671 828-1176, N899K;Y900R;Q903G). The gist of the method:
as §1

Assay [7] has as its target PUM1 PUF domain R1-KGM (Homo sapiens, UniProt Q14671 828-1176, S863K;R864G;Q867M). The procedure, abridged: as §1
Assay [8] concerns the target PUM1 PUF domain R1-YPR (Homo sapiens, UniProt Q14671 828-1176, S863Y;R864P;Q867R). The gist of the method: as §1
The target in assay [9] is PUM1 PUF domain R5-GRG (Homo sapiens, UniProt Q14671 828-1176, C1007G;Q1011G). The gist of the method:
as §1

The target in assay [10] is PUM1 PUF domain R7-LSS (Homo sapiens, UniProt Q14671 828-1176, S1079L;N1080S;E1083S). The procedure, abridged:
as §1

Assay [11] deals with PUM1 PUF domain R7-RCG (Homo sapiens, UniProt Q14671 828-1176, S1079R;N1080C;E1083G). The procedure, abridged:
as §1

For assay [12], the target named is PUM1 PUF domain R4-DWR (Homo sapiens, UniProt Q14671 828-1176, N971D;H972W;Q975R). The gist of the method:
as §1

For assay [13], the target named is PUM1 PUF domain R5-LHP (Homo sapiens, UniProt Q14671 828-1176, C1007L;R1008H;Q1011P). The gist of the method: as §1
The target in assay [14] is PUM1 PUF domain R5-DGA (Homo sapiens, UniProt Q14671 828-1176, C1007D;R1008G;Q1011A). The procedure, abridged:
as §1

Assay [15] has as its target PUM1 PUF domain R7-KYN (Homo sapiens, UniProt Q14671 828-1176, S1079K;N1080Y;E1083N). The gist of the method: as §1
Assay [16] concerns the target PUM1 PUF domain R3-IRT (Homo sapiens, UniProt Q14671 828-1176, C935I;Q939T). The procedure, abridged:
as §1

Assay [17] has as its target T1, PUM1 PUF domain R6-IYL (Homo sapiens, UniProt Q14671 828-1176, N1043I;Q1047L).
T1 sequence: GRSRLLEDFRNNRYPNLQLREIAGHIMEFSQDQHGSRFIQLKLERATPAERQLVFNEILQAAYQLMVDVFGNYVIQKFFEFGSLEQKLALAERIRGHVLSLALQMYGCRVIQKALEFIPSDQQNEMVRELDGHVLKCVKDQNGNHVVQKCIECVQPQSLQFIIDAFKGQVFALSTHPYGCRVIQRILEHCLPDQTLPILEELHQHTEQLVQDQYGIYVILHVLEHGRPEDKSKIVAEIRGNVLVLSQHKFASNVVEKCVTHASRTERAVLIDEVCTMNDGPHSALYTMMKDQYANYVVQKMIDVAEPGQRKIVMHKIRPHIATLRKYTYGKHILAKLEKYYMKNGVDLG
The gist of the method:
as §1

The target in assay [18] is T2, PUM1 PUF domain R6-SYA (Homo sapiens, UniProt Q14671 828-1176, N1043S;Q1047A).
T2 sequence: T1 sequence with I216S, L220A
The gist of the method:
as §1

The target of assay [19] is PUM1 PUF domain R8-SWS (Homo sapiens, UniProt Q14671 828-1176, N1122S;Y1123W;Q1126S). The procedure, abridged: as §1
Assay [20] has as its target PUM1 PUF domain R3-VRT (Homo sapiens, UniProt Q14671 828-1176, C935V;Q939T). The gist of the method:
as §1

For the sequence “GGCUAGAACUAGUGGAUCCCCCGGCGCCCGGCGGCUCGAGCCCGGGUAAGUGUAAGUAGUCUGCAUGCCGCCGGGCGCCAUGCCUGCAGGUCGACUCUAGAAAACAUG”, the binding signal was 3.54 log2 enrichment (interaction score) in assay [1]; 1.58 log2 enrichment (interaction score) in assay [2]; 4.18 log2 enrichment (interaction score) in [3]; 6.77 log2 enrichment (interaction score) in [4]; 5.47 log2 enrichment (interaction score) in assay [5].

As to “GGCUAGAACUAGUGGAUCCCCCGGCGCCCGGCGGCUCGAGCCCGGGUAAGUGUAAAGAGUCUGCAUGCCGCCGGGCGCCAUGCCUGCAGGUCGACUCUAGAAAACAUG”, the binding signal in assay [6] was 4.1 log2 enrichment (interaction score).

For the sequence “GGCUAGAACUAGUGGAUCCCCCGGCGCCCGGCGGCUCGAGCCCGGGUAAGUGUAAUUAGUCUGCAUGCCGCCGGGCGCCAUGCCUGCAGGUCGACUCUAGAAAACAUG”, the binding signal was 1.63 log2 enrichment (interaction score) in [2], 2.73 log2 enrichment (interaction score) in assay [3] and 4.54 log2 enrichment (interaction score) in [4].

For “GGCUAGAACUAGUGGAUCCCCCGGCGCCCGGCGGCUCGAGCCCGGGUAAGUGUAAAUCGUCUGCAUGCCGCCGGGCGCCAUGCCUGCAGGUCGACUCUAGAAAACAUG”, the binding signal in [7] was 2.83 log2 enrichment (interaction score); in assay [8], 3.29 log2 enrichment (interaction score).

On to “GGCUAGAACUAGUGGAUCCCCCGGCGCCCGGCGGCUCGAGCCCGGGUAAGUGUAAAUUGUCUGCAUGCCGCCGGGCGCCAUGCCUGCAGGUCGACUCUAGAAAACAUG”, for which the binding signal in assay [7] was 0.32 log2 enrichment (interaction score); in [8], 5.44 log2 enrichment (interaction score).

As for “GGCUAGAACUAGUGGAUCCCCCGGCGCCCGGCGGCUCGAGCCCGGGUAAGUGUCAAUAGUCUGCAUGCCGCCGGGCGCCAUGCCUGCAGGUCGACUCUAGAAAACAUG”, in assay [9], the binding signal was 0.84 log2 enrichment (interaction score).

In the case of “GGCUAGAACUAGUGGAUCCCCCGGCGCCCGGCGGCUCGAGCCCGGGUAAGUUUAAAUAGUCUGCAUGCCGCCGGGCGCCAUGCCUGCAGGUCGACUCUAGAAAACAUG”, the binding signal is 2.47 log2 enrichment (interaction score) in [10] and 2.43 log2 enrichment (interaction score) in assay [11].

“GGCUAGAACUAGUGGAUCCCCCGGCGCCCGGCGGCUCGAGCCCGGGUAAGUGUACAUAGUCUGCAUGCCGCCGGGCGCCAUGCCUGCAGGUCGACUCUAGAAAACAUG”: in [12], the binding signal is 6.69 log2 enrichment (interaction score).

“GGCUAGAACUAGUGGAUCCCCCGGCGCCCGGCGGCUCGAGCCCGGGUAAGUGUUAAUAGUCUGCAUGCCGCCGGGCGCCAUGCCUGCAGGUCGACUCUAGAAAACAUG”: the binding signal is 3.09 log2 enrichment (interaction score) in [13], 2.6 log2 enrichment (interaction score) in assay [14] and 3.72 log2 enrichment (interaction score) in assay [9].

As to “GGCUAGAACUAGUGGAUCCCCCGGCGCCCGGCGGCUCGAGCCCGGGUAAGUGUAUAUAGUCUGCAUGCCGCCGGGCGCCAUGCCUGCAGGUCGACUCUAGAAAACAUG”, in assay [12], the binding signal is 5.3 log2 enrichment (interaction score).

Take “GGCUAGAACUAGUGGAUCCCCCGGCGCCCGGCGGCUCGAGCCCGGGUAAGUCUAAAUAGUCUGCAUGCCGCCGGGCGCCAUGCCUGCAGGUCGACUCUAGAAAACAUG”: the binding signal in assay [15] was 3.09 log2 enrichment (interaction score).

On to “GGCUAGAACUAGUGGAUCCCCCGGCGCCCGGCGGCUCGAGCCCGGGUAAGUGUGAAUAGUCUGCAUGCCGCCGGGCGCCAUGCCUGCAGGUCGACUCUAGAAAACAUG”, for which the binding signal in assay [9] was 3.07 log2 enrichment (interaction score).

As for “GGCUAGAACUAGUGGAUCCCCCGGCGCCCGGCGGCUCGAGCCCGGGUAAGUGUAAAUAGUCUGCAUGCCGCCGGGCGCCAUGCCUGCAGGUCGACUCUAGAAAACAUG”, the binding signal was 4.08 log2 enrichment (interaction score) in assay [16]; 4.93 log2 enrichment (interaction score) in assay [17]; 2.82 log2 enrichment (interaction score) in assay [2]; 2.48 log2 enrichment (interaction score) in assay [18]; 2.46 log2 enrichment (interaction score) in assay [19]; 3.08 log2 enrichment (interaction score) in [9]. Also, the binding signal is 3.97 log2 enrichment (interaction score) in assay [20] and 4.94 log2 enrichment (interaction score) in assay [4].

As to “GGCUAGAACUAGUGGAUCCCCCGGCGCCCGGCGGCUCGAGCCCGGGUAAGCGUAAAUAGUCUGCAUGCCGCCGGGCGCCAUGCCUGCAGGUCGACUCUAGAAAACAUG”, in assay [19], the binding signal was 2.67 log2 enrichment (interaction score).
